# Screening data as filed in PubChem BioAssay.
# An excerpt weighted towards active compounds, which were near 3.9% of everything screened.
# Tb PFK block: qHTS Assay to Find Inhibitors of T. brucei phosphofructokinase. ATP-dependent 6-phosphofructokinase (Trypanosoma brucei brucei), O15648. Potency, µM (highest dose often 57.5 µM), inactives show at the highest dose activity, negative = inhibition, most hits filed as inhibitors. T. brucei PFK, ADP-Glo luminescence. 330,000 compounds, 0.17% hits. AID 485367, 2010;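 note: 0% = uninhibited 1x PFK enzyme wells and -100% = no-enzyme wells; nearly all actives have a fitted effect of over 60% in size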
# Target sequence (O15648 whole entry, looked up): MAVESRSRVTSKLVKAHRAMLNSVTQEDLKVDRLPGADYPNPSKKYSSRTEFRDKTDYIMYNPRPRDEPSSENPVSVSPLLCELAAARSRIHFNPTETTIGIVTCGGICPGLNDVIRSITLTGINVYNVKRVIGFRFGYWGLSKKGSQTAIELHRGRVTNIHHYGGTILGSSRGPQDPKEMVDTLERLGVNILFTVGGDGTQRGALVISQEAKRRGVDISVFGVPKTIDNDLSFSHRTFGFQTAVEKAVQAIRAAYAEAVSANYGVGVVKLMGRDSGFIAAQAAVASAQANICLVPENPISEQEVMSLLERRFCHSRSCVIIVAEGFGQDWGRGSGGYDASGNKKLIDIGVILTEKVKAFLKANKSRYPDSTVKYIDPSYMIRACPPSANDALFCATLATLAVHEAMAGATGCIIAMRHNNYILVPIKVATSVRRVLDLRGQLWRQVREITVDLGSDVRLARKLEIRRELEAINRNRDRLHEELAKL
#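 In TEA buffer at pH 8.0 with 5 mM MgCl2, enzyme (1.25 nM) converted F6P (0.5 mM) and ATP (0.1 mM) for 45 min at room temperature. ADP product was read by luciferase luminescence.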
# PLK1 PBD block: qHTS for Inhibitors of PLK1-PDB (polo-like kinase 1 - polo-box domain): Primary Screen | 360,000 compounds, 2.8% hits | Potency, µM, for inactives: max response, negative = inhibition, hits mostly inhibitors | Plk1 PBD binding of FITC phosphopeptide, fluorescence polarization | Serine/threonine-protein kinase PLK1 (Homo sapiens), P53350 | AID 720504, 2013; note: series mostly up to about 57 µM; % is set by controls: 0 for no effect and ±100 for the full control effect; nearly all actives have a fitted effect of over 65% in size
# VDR inh: Inhibitors of the vitamin D receptor (VDR): qHTS; Vitamin D3 receptor (Homo sapiens), P11473; VDR-SRC2-3 peptide fluorescence polarization, 2 h; Potency, µM, for the others: max response, negative = inhibition, usual class: inhibitors; 400,000 compounds, 0.93% hits; note: % is set by controls: 0 for no effect and ±100 for the full control effect
#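 Signal is fluorescence polarization, reporting how far test compounds block the interaction of VDR with the SRC2-3 coregulator peptide after a 2 h room-temperature incubation.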
# BRCA1 expr up: qHTS Assay to Identify Small Molecule Activators of BRCA1 Expression; 380,000 compounds, 1.1% hits; Potency, µM (highest dose often 46.1 µM), inactives show at the highest dose activation, most hits filed as activators; MCF7-BRCA1-FFLuc reporter, luminescence, 48 h; response scale: scaled: vehicle 0%, 10 µM genistein 100%; note: nearly all actives have a fitted effect of over 80% in size
#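 MCF7 cells carrying a BRCA1-firefly luciferase reporter (2000 cells/well, phenol-red free MEM) were attached for 2 h at 37 °C, then given compounds for 48 h. Luminescence was read 15 min after luciferase reagent; activity normalized to genistein (10 microM) and DMSO.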
# An asterisk follows results filed as active; u = inconclusive; x = no result shown; [ ] = dose if it differs, or a comment. Calls come from the whole dose curve; as a rule, active = well fitted curve in the direction sought with a large enough effect; inconclusive = small, poorly fitted or top-dose-only effect, or another doubt; inactive = no such curve, though single readings can be large; an effect the other way counts as inactive or inconclusive. Potency is the fitted concentration of half-maximal effect.
SMILES,Tb PFK block,PLK1 PBD block,VDR inh,BRCA1 expr up
O=C(/C=C/c1ccco1)Nc1cccc(C(=O)Nc2ccccc2C(=O)O)c1,17%,21µM*,u,0%
Cc1c(C(=O)Oc2cc(N)n(S(C)(=O)=O)n2)cccc1[N+](=O)[O-],-4%,12µM*,79µM*,-6%
COc1ccc(C(=O)OCC(=O)Nc2ncc([N+](=O)[O-])s2)cc1OC,-24%,9.5µM*,u,35%
O=c1[nH]c2ccccc2c2nc3ccccn3c12,1%,-4%,-4%,18%
O=C1CN(c2ccccc2)C(=S)N1C(=O)c1ccc(Br)cc1,0%,24µM*,u,3.2µM*
COc1ccc(/C=N/N2CCOCC2)cc1OCc1ccccc1,5%,-8%,11%,-32%
O=C(NC(NC(=S)Nc1ccccc1Cl)C(Cl)(Cl)Cl)c1cccc(Cl)c1 (centres undefined),8%,u,-8%,-95%
CC(C)c1ccc(NC(=O)CN(C)S(=O)(=O)c2ccc3c(c2)n(C)c(=O)c(=O)n3C)cc1,x,x,-7%,x
CCOC(=O)c1cccc(N/C=C/C(=O)c2ccc(OC)c(OC)c2)c1,-3%,-18%,-15%,87%
O=C(OCCN1C(=O)c2cccc3c(N4CCOCC4)ccc(c23)C1=O)c1ccc(Cl)cc1,-1%,u,-10%,-67%
O=C(O)CCCC(=O)Nc1ccc(OCc2nc3ccccc3s2)cc1,0%,4.2µM*,u,26%
CCOC(=O)N1CCN(C(=O)C2CCN(C(=O)c3ccccc3C)CC2)CC1,x,3.4µM*,22µM*,-20%
O=C(Nc1cccc(OCc2cc(=O)n3ccccc3n2)c1)c1ccccc1Br,x,x,3%,x
Cc1onc(-c2ccccc2Cl)c1C(=O)Nc1sc2c(c1C#N)CCC2,0%,27µM*,-11%,-2%[1.84 µM]
Cc1cc(OC(=O)c2ccco2)c(Sc2ccccc2[N+](=O)[O-])c(=O)o1,-2%,5.3µM*,u,2%
Cc1csc2nc(CSc3ccc(Cl)cc3)cn12,-4%,6.7µM*,u,u
c1ncc(-c2ccoc2)c(NC2CC2)n1,x,x,50µM*,x
COc1ccc(/C=C/C(=O)Nc2cc(C)on2)cc1,-4%,30µM*,u,4.5µM*
COc1ccn(C2CCCCO2)c(=O)n1 (centres undefined),x,-2%,17%,-2%
C#CCOc1c(Cl)cc(/C=N/NC(N)=S)cc1OCC,-3%,-8%,-22%,-50%
S=c1nc[nH]c2c1ncn2-c1ccc(Cl)cc1,x,6µM*,u,-11%
CCOC(=O)C1CCN(CCC(=O)Nc2ccccc2Cl)CC1,-1%,24µM*,3%,19%
CCC(C(=O)Nc1nc(C)c(C)s1)c1ccccc1 (centres undefined),-18%,0%,1%,-38%
CCCS(=O)(=O)NC(=O)C1(C)CCN(C(=O)c2ccc(OC(F)F)cc2)C1 (centres undefined),x,4%,x,17%
CCN(CC)S(=O)(=O)c1ccc(Cl)c(NC(=O)c2cc(Cl)cc(Cl)c2)c1,-3%,-9%,-3%,1%
SMILES,Tb PFK block,PLK1 PBD block,VDR inh,BRCA1 expr up
Cc1ccccc1C(=O)Nc1ccc2c(c1)nc(CCNC(=O)c1ccco1)n2C,1%,-20%,8%,44%
O=C1SC(SCc2ccccc2)=N/C1=C\c1ccco1,x,u,-17%,1%
O=C(NC1CCS(=O)(=O)C1)Oc1ccccc1 (centres undefined),2%,27µM*,-16%,-14%
CC(C)C(Cl)=NOC(=O)Nc1ccc(F)cc1,x,13µM*,u,-20%
c1ccc(C2=Nn3c(Cn4nnc5ccccc54)nnc3SC2)cc1,-4%,3%,9%,0%
Cc1nn(C(=O)COc2ccccc2Br)c(C)c1Sc1ccccc1,x,x,10%,x
COc1ccc(OC)c(-c2csc(NC(=O)Cc3ccc(F)cc3)n2)c1,3%,-7%,2%,-32%
